Inconclusive results are not listed. Activity calls are given as the source filed them. Unless noted, calls come from the whole dose curve; as a rule, active = well fitted curve in the direction sought with a large enough effect in the repeat runs; inconclusive = weak or mixed curves; inactive = no such curve, though single readings can be large; an effect the other way counts as inactive or inconclusive.
Experiments:
[1] = target: Peroxisome proliferator-activated receptor delta (Homo sapiens) (UniProt Q03181); assay: qHTS assay to identify small molecule agonists of the peroxisome proliferator-activated receptor delta (PPARd) signaling pathway (AID 743212; calls by dose curve)
Method in brief: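 Quantitative high-throughput agonist screen in a HEK293H beta-lactamase reporter line under UAS control. Compounds in DMSO, at 37 C. Fluorescence read after 2 h with FRET substrate at room temperature.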

[2] = qHTS assay to identify small molecule antagonists of the peroxisome proliferator-activated receptor delta (PPARd) signaling pathway - cell viability counter screen (AID 743213); note: nearly all actives have a fitted effect of over 50% in size
Method in brief: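 Agonist-stimulated (L165041, 300 nM final) HEK293H PPARd UAS-bla cells are exposed to compounds for 17 h at 37 C, and ATP-based luminescence (CellTiter-Glo) from the same wells reports cytotoxicity.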

[3] = target: Peroxisome proliferator-activated receptor delta (Homo sapiens) (UniProt Q03181); assay: qHTS assay to identify small molecule antagonists of the peroxisome proliferator-activated receptor delta (PPARd) signaling pathway (AID 743215; active = well fitted inhibition curve with a large enough effect in the signal ratio in the repeat runs, not every such curve was filed as active; the % refers to the signal ratio; note: series mostly up to about 62 µM)
Method in brief: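 HEK293H UAS-bla, PPARd; agonist L165041 300 nM final with cpd in DMSO; 37 C 17 h; FRET substrate, RT 2 h; fluorescence intensity.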

[4] = target: Bile acid receptor (Homo sapiens) (UniProt Q96RI1); assay: qHTS assay to identify small molecule antagonists of the farnesoid-X-receptor (FXR) signaling pathway (AID 743217; active = well fitted inhibition curve with a large enough effect in the signal ratio in the repeat runs, not every such curve was filed as active; the % refers to the signal ratio)
Method in brief: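 GeneBLAzer FXR-UAS-bla HEK 293T, CDCA-stimulated (50 uM final). Compound treatment 16 h, 37 °C. Detection: beta-lactamase cleavage of B/G FRET substrate, fluorescence.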

[5] = target: Bile acid receptor (Homo sapiens) (UniProt Q96RI1); assay: qHTS assay to identify small molecule agonists of the farnesoid-X-receptor (FXR) signaling pathway (AID 743220; active = well fitted activation curve with a large enough effect in the signal ratio in the repeat runs, not every such curve was filed as active; the % refers to the signal ratio)
Method in brief: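 Beta-lactamase reporter under UAS control in GeneBLAzer FXR HEK 293T cells (5000/well) measured with LiveBLAzer FRET substrate after 2 h at room temperature. Compound exposure lasted 16 h at 37C.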

[6] = qHTS assay to identify small molecule antagonists of the farnesoid-X-receptor (FXR) signaling pathway - cell viability counter screen (AID 743221; active = well fitted cell-killing curve with a large enough effect in the repeat runs, not every such curve was filed as active; note: nearly all actives have a fitted effect of over 50% in size)
Method in brief: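 HEK 293T FXR-bla cells, 5 h pre-incubation; compound + CDCA 50 uM final, 16 h, 37 C; beta-lactamase FRET read first, then CellTiter-Glo luminescence, 30 min RT.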

[7] = qHTS assay to identify small molecule agonists of the farnesoid-X-receptor (FXR) signaling pathway - cell viability counter screen (AID 743218); note: nearly all actives have a fitted effect of over 45% in size
Method in brief: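 Parallel cytotoxicity test: compound-treated (16 h, 37 C) HEK 293T FXR-bla reporter cells were lysed with CellTiter-Glo and luminescence recorded.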

[8] = target: Vitamin D3 receptor (Homo sapiens) (UniProt P11473); assay: qHTS assay to identify small molecule agonists of the vitamin D receptor (VDR) signaling pathway (AID 743222; calls by dose curve)
Method in brief: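 In VDR-bla cells, compound-induced beta-lactamase expression is quantified by FRET substrate fluorescence. Treatment lasts 16 h at 37C; substrate develops 2 h at room temperature.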

[9] = target: Vitamin D3 receptor (Homo sapiens) (UniProt P11473); assay: qHTS assay to identify small molecule antagonists of the vitamin D receptor (VDR) signaling pathway (AID 743223; active = well fitted inhibition curve with a large enough effect in the signal ratio in the repeat runs, not every such curve was filed as active; the % refers to the signal ratio)
Method in brief: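 Beta-lactamase reporter read-out: FRET substrate fluorescence after 2 h at room temperature, following 16 h exposure of VDR-bla cells to test compound plus 3 nM (final) 1alpha,25-dihydroxyvitamin D3 agonist at 37C.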

[10] = qHTS assay to identify small molecule agonists of the vitamin D receptor (VDR) signaling pathway - cell viability counter screen (AID 743224); note: series mostly up to about 63 µM; nearly all actives have a fitted effect of over 50% in size
Method in brief: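 Plated VDR-bla cells (4 h, 37C) received compound, incubated 16 h, then LiveBLAzer substrate 2 h RT; CellTiter-Glo added afterwards, luminescence read at 30 min.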
% is set by controls: 0 for no effect and ±100 for the full control effect.

Vitamin D3 receptor (Homo sapiens), sequence (P11473 whole entry, looked up): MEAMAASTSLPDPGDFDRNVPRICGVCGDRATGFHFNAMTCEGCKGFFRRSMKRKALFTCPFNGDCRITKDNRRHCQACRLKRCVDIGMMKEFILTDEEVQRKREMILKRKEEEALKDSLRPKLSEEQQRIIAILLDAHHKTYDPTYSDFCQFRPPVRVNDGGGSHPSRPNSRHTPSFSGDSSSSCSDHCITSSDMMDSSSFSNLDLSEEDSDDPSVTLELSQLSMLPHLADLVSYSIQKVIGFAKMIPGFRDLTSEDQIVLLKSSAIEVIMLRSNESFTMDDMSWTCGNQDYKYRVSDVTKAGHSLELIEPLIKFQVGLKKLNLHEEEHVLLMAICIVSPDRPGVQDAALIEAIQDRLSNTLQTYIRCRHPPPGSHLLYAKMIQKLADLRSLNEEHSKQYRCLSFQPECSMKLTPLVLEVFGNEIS
Peroxisome proliferator-activated receptor delta (Homo sapiens), sequence (Q03181 whole entry, looked up): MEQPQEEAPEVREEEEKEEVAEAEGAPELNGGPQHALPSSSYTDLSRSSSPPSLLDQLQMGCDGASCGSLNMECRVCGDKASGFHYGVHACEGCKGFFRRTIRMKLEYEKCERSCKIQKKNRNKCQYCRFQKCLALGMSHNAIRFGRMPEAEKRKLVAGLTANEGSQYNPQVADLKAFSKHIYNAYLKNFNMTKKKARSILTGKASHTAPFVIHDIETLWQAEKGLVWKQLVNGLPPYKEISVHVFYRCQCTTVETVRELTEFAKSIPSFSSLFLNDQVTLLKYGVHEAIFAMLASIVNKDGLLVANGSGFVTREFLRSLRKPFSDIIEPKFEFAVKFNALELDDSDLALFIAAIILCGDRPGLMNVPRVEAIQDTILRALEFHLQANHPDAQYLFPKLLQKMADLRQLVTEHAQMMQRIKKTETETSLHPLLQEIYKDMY
Bile acid receptor (Homo sapiens), sequence (Q96RI1 whole entry, looked up): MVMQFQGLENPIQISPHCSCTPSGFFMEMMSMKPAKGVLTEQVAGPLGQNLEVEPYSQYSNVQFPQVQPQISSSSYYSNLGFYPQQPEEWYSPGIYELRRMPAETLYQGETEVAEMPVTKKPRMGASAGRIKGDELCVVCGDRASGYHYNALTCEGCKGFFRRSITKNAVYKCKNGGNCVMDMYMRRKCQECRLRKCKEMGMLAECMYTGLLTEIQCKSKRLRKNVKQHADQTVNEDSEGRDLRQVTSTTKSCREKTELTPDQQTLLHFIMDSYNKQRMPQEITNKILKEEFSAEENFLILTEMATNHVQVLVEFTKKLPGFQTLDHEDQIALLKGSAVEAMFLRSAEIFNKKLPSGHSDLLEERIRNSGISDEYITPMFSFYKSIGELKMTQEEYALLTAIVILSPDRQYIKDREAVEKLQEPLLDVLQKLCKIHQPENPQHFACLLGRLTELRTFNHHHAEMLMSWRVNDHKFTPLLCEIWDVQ

C[C@@H](O)[C@H]1C(=O)N2C(C(=O)O)=C(S[C@@H]3CN[C@H](CNS(N)(=O)=O)C3)[C@H](C)[C@H]12
inactive: Potency [1] | Potency [2] | outcome [3] | outcome [4] | outcome [5] | Potency [6]

[O-][n+]1ccc(Cl)cc1
inactive: Potency [1] | Potency [2] | outcome [3] | outcome [4] | Potency [7] | outcome [5] | Potency [6] | outcome [8] | outcome [9] | outcome [10]

O=C(O)c1ccccc1-n1cc(C(=O)O)c(=O)c2cc(Nc3c(F)cc(F)cc3Cl)c(Cl)cc21
inactive: Potency [1] | Potency [2] | outcome [3] | Potency [7] | outcome [5] | Potency [6] | outcome [9]

CCOc1cc(OCC)c(C(C)=O)cc1OCC
inactive: Potency [1] | Potency [2] | outcome [3] | Potency [7] | outcome [5] | Potency [6] | outcome [8] | outcome [9] | outcome [10]

CCOc1ccccc1O
inactive: Potency [1] | Potency [2] | outcome [3] | outcome [4] | Potency [7] | outcome [5] | Potency [6] | outcome [10]

CS(C)=O
inactive: Potency [1] | Potency [2] | outcome [3] | outcome [4] | Potency [7] | outcome [5] | Potency [6] | outcome [8]

CCCCCO
inactive: Potency [1] | Potency [2] | outcome [3] | outcome [4] | Potency [7] | outcome [5] | Potency [6] | outcome [8] | outcome [9] | outcome [10]

COc1ccc(/C=C/S(=O)(=O)NC(=O)c2ccc(C)cc2Cl)cc1
inactive: Potency [1] | Potency [2] | outcome [3] | Potency [7] | outcome [5] | outcome [9] | outcome [10]

C=Cc1ccc(C=C)cc1
inactive: Potency [1] | Potency [2] | outcome [3] | outcome [4] | outcome [5] | Potency [6] | outcome [8] | outcome [10]

O=Cc1ccc(Cl)c([N+](=O)[O-])c1
inactive: Potency [1] | Potency [2] | outcome [3] | Potency [7] | outcome [5] | Potency [6] | outcome [8]

CCc1c(C)[nH]c2c1C(=O)C(CN1CCOCC1)CC2 (stereo unspecified)
inactive: Potency [1] | Potency [2] | outcome [3] | outcome [4] | Potency [7] | outcome [5] | Potency [6] | outcome [8] | outcome [9] | outcome [10]

CCCCOC(=O)C(C)Oc1ccc(Oc2ccc(C(F)(F)F)cn2)cc1 (stereo unspecified)
inactive: Potency [1] | Potency [2] | outcome [3] | outcome [4] | Potency [7] | outcome [5] | Potency [6] | outcome [9] | outcome [10]

CCOCCn1c(N2CCCN(C)CC2)nc2ccccc21
inactive: Potency [1] | Potency [2] | outcome [3] | Potency [6] | outcome [8] | outcome [9]

Cc1nc(C)c(C)nc1C
inactive: Potency [1] | Potency [2] | outcome [3] | Potency [7] | Potency [6] | outcome [8] | outcome [9] | outcome [10]

CCC(C)CCCC(C)(C)O (stereo unspecified)
inactive: Potency [1] | Potency [2] | outcome [3] | Potency [7] | Potency [6] | outcome [8] | outcome [10]

C=CC(C)(O)CC/C=C(/C)CCC=C(C)C (stereo unspecified)
inactive: Potency [1] | Potency [2] | outcome [3] | outcome [5] | Potency [6] | outcome [10]

CCC(=O)O[C@@H]1C[C@H]2CC[C@]1(C)C2(C)C
inactive: Potency [1] | Potency [2] | outcome [3] | Potency [6] | outcome [8] | outcome [10]

O=S(=O)(O)c1cc(Cl)c(Cl)cc1Cl
inactive: Potency [1] | Potency [2] | outcome [3] | Potency [7] | outcome [8] | outcome [10]

OCC(O)c1ccccc1 (stereo unspecified)
inactive: Potency [1] | Potency [2] | outcome [3] | Potency [7] | outcome [8] | outcome [10]

CC(C(=O)O)c1ccc(/C=C2\CCCCC2=O)cc1 (stereo unspecified)
inactive: Potency [1] | Potency [2] | outcome [3] | Potency [7] | Potency [6] | outcome [8] | outcome [10]

CCCCCCCCCCCCCCCCCCCl
inactive: activation [1] 0.183% [at 5.95 µM] | viability change, negative = cytotoxic [2] -29.3% [at 6.26 µM] | ratio activity, negative = inhibition [3] -12.3% [at 6.26 µM] | activation [5] 0.479% [at 5.95 µM] | activity change, negative = cytotoxicity [6] 0.201% [at 5.95 µM] | activation [8] 1.2% [at 6.01 µM] | activity change, negative = inhibition [9] 1.88% [at 6.95 µM] | activity change, negative = cytotoxicity [10] 6.04% [at 5.95 µM]

N#Cc1ccc(CC(=O)c2cccc(C(F)(F)F)c2)cc1
inactive: Potency [1] | Potency [2] | outcome [3] | Potency [7] | Potency [6] | outcome [10]

C[C@H]1C[C@H]2[C@@H]3CCC4=CC(=O)C=C[C@]4(C)[C@@]3(F)[C@@H](O)C[C@]2(C)[C@@]1(O)C(=O)COP(=O)(O)O
inactive: Potency [1] | Potency [2] | outcome [3] | Potency [7] | Potency [6] | outcome [8] | outcome [9] | outcome [10]

CNc1ccccc1
inactive: Potency [1] | Potency [2] | outcome [3] | Potency [7] | Potency [6] | outcome [8] | outcome [9] | outcome [10]

CC(C)(O)C(=O)O
inactive: Potency [1] | Potency [2] | outcome [3] | Potency [7] | Potency [6] | outcome [8] | outcome [9] | outcome [10]

CC(=O)c1cccnc1
inactive: Potency [1] | Potency [2] | outcome [3] | Potency [7] | Potency [6] | outcome [8] | outcome [10]

O=c1[nH]nc(-c2ccc([N+](=O)[O-])o2)o1
inactive: Potency [1] | Potency [2] | outcome [3] | Potency [7] | outcome [8] | outcome [9] | outcome [10]

CC1(C)C(=O)NC(=O)N1CO
inactive: Potency [1] | Potency [2] | outcome [3] | Potency [6] | outcome [9] | outcome [10]

Cc1cc(N)n(-c2ccccc2)n1
inactive: Potency [1] | Potency [2] | outcome [3] | Potency [7] | Potency [6] | outcome [9] | outcome [10]

CO[C@@H]1COCC[C@@H]1N[C@@H]1CC[C@@](C(=O)N2CCc3ncc(C(F)(F)F)cc3C2)(C(C)C)C1
inactive: Potency [1] | Potency [2] | outcome [3] | Potency [7] | outcome [9]
